Records with an inconclusive call do not appear. The source made the active and inactive calls. The calls were made as follows, unless noted: active = hit-call score of the fitted dose curve at least 0.9, where 1 is the maximum; inactive = score below 0.9.

Read-out in assay [1]: Pyruvate Dehydrogenase Kinase 4 (PDK4), PDK4 (gene 5166)
Kind of assay: LTEA_HepaRG_PDK4: Life Technologies and Expression Analysis (LTEA) Assay for Pyruvate Dehydrogenase Kinase 4 (PDK4) using HepaRG (AID 2283525). The note with it: mRNA level, 48 h; actives raise or lower the signal. In short, it runs like this: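 HepaRG (human liver line), 48 h chemical exposure, 8-pt half-log CRC top 100 uM, 0.5% DMSO vehicle, duplicates. Readout: TaqMan qRT-PCR of PDK4 mRNA, housekeeping-normalized; gain/loss fit relative to DMSO baseline.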

Read-out in assay [2]: NAD(P)H dehydrogenase [quinone] 1 (NQO1), NQO1 (gene 1728)
The assay can be described thus: LTEA_HepaRG_NQO1: Life Technologies and Expression Analysis (LTEA) Assay for NAD(P)H dehydrogenase [quinone] 1 (NQO1) using HepaRG (AID 2283526). The note with it: mRNA level, 48 h; actives raise or lower the signal. In short, it runs like this:
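In this assay, gene expression is read by qRT-PCR after 48 h exposure of HepaRG cells to eight concentrations (max 100 uM, half-log) in 0.5% DMSO. Each chemical runs in duplicate, and activity is scored relative to vehicle.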

Read-out in assay [3]: Nuclear factor erythroid 2-related factor 2 (Homo sapiens) (UniProt Q16236)
Kind of assay: LTEA_HepaRG_NFE2L2: Life Technologies and Expression Analysis (LTEA) Assay for Nuclear factor erythroid 2-related factor 2 (NFE2L2) Transcription Factor using HepaRG (AID 2283527). The note with it: mRNA level, 48 h; actives raise or lower the signal. In short, it runs like this:
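HepaRG, 48 h dosing, 8-pt half-log series from 100 uM in 0.5% DMSO, duplicates. Read-out: NFE2L2 mRNA by qRT-PCR (ACTB/GAPDH/POLR2A normalization). Bidirectional curve fit vs DMSO baseline.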

Read-out in assay [4]: succinate dehydrogenase complex iron sulfur subunit B (SDHB), SDHB (gene 6390)
The assay can be described thus: LTEA_HepaRG_SDHB: Life Technologies and Expression Analysis (LTEA) Assay for succinate dehydrogenase complex iron sulfur subunit B (SDHB) using HepaRG (AID 2283528). The note with it: mRNA level, 48 h; actives raise or lower the signal. In short, it runs like this: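 HepaRG cells (~100,000/well, plated 48 h) exposed in duplicate for 48 h in serum-free induction medium to 8-point half-log series from 100 uM in 0.5% DMSO; mRNA by qRT-PCR normalised to ACTB, GAPDH, POLR2A; bidirectional fit versus DMSO.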

Read-out in assay [5]: Signal transducer and activator of transcription 3 (Homo sapiens) (UniProt P40763)
Kind of assay: LTEA_HepaRG_STAT3: Life Technologies and Expression Analysis (LTEA) Assay for Signal transducer and activator of transcription (STAT3) using HepaRG (AID 2283529). The note with it: mRNA level, 48 h; actives raise or lower the signal. In short, it runs like this:
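HepaRG, 48 h exposure, 8-pt half-log series (top 100 uM), 0.5% DMSO vehicle, duplicates. Readout: STAT3 transcript by Fluidigm qRT-PCR, housekeeping-normalized; bidirectional fit vs DMSO baseline.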

Read-out in assay [6]: solute carrier (SLCO1B1), SLCO1B1 (gene 10599)
Kind of assay: LTEA_HepaRG_SLCO1B1: Life Technologies and Expression Analysis (LTEA) Assay for solute carrier (SLCO1B1) using HepaRG (AID 2283530). The note with it: mRNA level, 48 h; actives raise or lower the signal. In short, it runs like this:
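HepaRG, serum-free induction medium, 48 h dosing, 8-pt half-log from 100 uM, 0.5% DMSO vehicle, duplicates. Readout: SLCO1B1 mRNA, qRT-PCR, ACTB/GAPDH/POLR2A normalization; up or down fit vs DMSO.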

Read-out in assay [7]: sulfotransferase 2A1 (SULT2A1), SULT2A1 (gene 6822)
The assay can be described thus: LTEA_HepaRG_SULT2A1: Life Technologies and Expression Analysis (LTEA) Assay for sulfotransferase 2A1 (SULT2A1) using HepaRG (AID 2283531). The note with it: mRNA level, 48 h; actives raise or lower the signal. In short, it runs like this:
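Transcript levels of SULT2A1, quantified by qRT-PCR and normalized to three housekeeping genes, serve as the readout. Human HepaRG cultures receive test chemicals for 48 h at up to 100 uM in half-log steps, with 0.5% DMSO vehicle.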

Read-out in assay [8]: Transforming Growth Factor (TGFA), TGFA (gene 7039)
Kind of assay: LTEA_HepaRG_TGFA: Life Technologies and Expression Analysis (LTEA) Assay for Transforming Growth Factor (TGFA) using HepaRG (AID 2283532). The note with it: mRNA level, 48 h; actives raise or lower the signal. In short, it runs like this:
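qRT-PCR read-out of TGFA transcript, normalized to three housekeeping genes, fitted bidirectionally against 0.5% DMSO baseline. Human HepaRG cultures received chemicals for 48 h at eight half-log concentrations, top 100 uM.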

Read-out in assay [9]: Transforming Growth Factor (TGFB1), TGFB1 (gene 7040)
The assay can be described thus: LTEA_HepaRG_TGFB1: Life Technologies and Expression Analysis (LTEA) Assay for Transforming Growth Factor (TGFB1) Transporter using HepaRG (AID 2283533). The note with it: mRNA level, 48 h; actives raise or lower the signal. In short, it runs like this:
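HepaRG, 48 h post-plating, switched to serum-free induction medium; chemicals 100 uM top, half-log, 8 pts, 0.5% DMSO, dup; 48 h exposure; RNA → Fluidigm TaqMan qRT-PCR; norm ACTB/GAPDH/POLR2A; bidirectional fit vs DMSO.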

Read-out in another assay: TIMP1, TIMP1 (gene 7076)
Kind of assay: LTEA_HepaRG_TIMP1: Life Technologies and Expression Analysis (LTEA) Assay for TIMP1 using HepaRG (AID 2283534). The note with it: mRNA level, 48 h; actives raise or lower the signal. In short, it runs like this:
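Readout is TIMP1 mRNA level measured by qRT-PCR and normalized to three housekeeping genes. Human HepaRG cells were treated for 48 h in duplicate at eight concentrations up to 100 uM (0.5% DMSO); gain or loss fitted against DMSO.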

Read-out in assay [10]: Tumor necrosis factor receptor 1 (TNFRSF1A), TNFRSF1A (gene 7132)
The assay can be described thus: LTEA_HepaRG_TNFRSF1A: Life Technologies and Expression Analysis (LTEA) Assay for Tumor necrosis factor receptor 1 (TNFRSF1A) using HepaRG (AID 2283535). The note with it: mRNA level, 48 h; actives raise or lower the signal. In short, it runs like this:
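Read-out is TNFRSF1A transcript level by TaqMan qRT-PCR, normalized to three housekeeping genes, scored as gain or loss of signal versus 0.5% DMSO. Human HepaRG cells received test chemicals for 48 h at up to 100 uM (half-log series).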

Read-out in assay [11]: Thyroid Hormone Responsive (THRSP), THRSP (gene 7069)
The assay can be described thus: LTEA_HepaRG_THRSP: Life Technologies and Expression Analysis (LTEA) Assay for Thyroid Hormone Responsive (THRSP) using HepaRG (AID 2283536). The note with it: mRNA level, 48 h; actives raise or lower the signal. In short, it runs like this: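 qRT-PCR read-out (Fluidigm TaqMan), housekeeping-normalized (ACTB/GAPDH/POLR2A). HepaRG, 48 h chemical exposure, 8-pt half-log series from 100 uM in 0.5% DMSO, duplicates. Bidirectional curve fit vs 0.5% DMSO baseline.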

Read-out in assay [12]: Cellular tumor antigen p53 (Homo sapiens) (UniProt P04637)
Kind of assay: LTEA_HepaRG_TP53: Life Technologies and Expression Analysis (LTEA) Assay for Tumor Protein P53 (TP53) using HepaRG (AID 2283537). The note with it: mRNA level, 48 h; actives raise or lower the signal. In short, it runs like this: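 Differentiated HepaRG cells in serum-free induction medium exposed 48 h in duplicate to 8 half-log concentrations, top 100 uM, 0.5% DMSO. TP53 mRNA by TaqMan qRT-PCR (Fluidigm), normalized to ACTB, GAPDH, POLR2A; fitted bidirectionally versus DMSO.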

Read-out in assay [13]: UDP glucuronosyltransferase (UGT1A1), UGT1A1 (gene 54658)
Kind of assay: LTEA_HepaRG_UGT1A1: Life Technologies and Expression Analysis (LTEA) Assay for UDP glucuronosyltransferase (UGT1A1) using HepaRG (AID 2283538). The note with it: mRNA level, 48 h; actives raise or lower the signal. In short, it runs like this:
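mRNA induction or loss of UGT1A1, by TaqMan qRT-PCR, in duplicate HepaRG wells after 48 h exposure to half-log dilutions topping at 100 uM; DMSO (0.5%) served as baseline.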

Read-out in assay [14]: UDP glucuronosyltransferase (UGT1A6), UGT1A6 (gene 54578)
The assay can be described thus: LTEA_HepaRG_UGT1A6: Life Technologies and Expression Analysis (LTEA) Assay for UDP glucuronosyltransferase (UGT1A6) using HepaRG (AID 2283539). The note with it: mRNA level, 48 h; actives raise or lower the signal. In short, it runs like this:
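HepaRG, 48 h post-plating switch to serum-free induction medium; chemical 48 h, 100 uM top, half-log x8, duplicate, 0.5% DMSO. Phenobarbital 1mM induction control. UGT1A6 mRNA by TaqMan qRT-PCR; gain/loss fit vs DMSO.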

Read-out in assay [15]: X-box binding protein 1 (XBP1), XBP1 (gene 7494)
Kind of assay: LTEA_HepaRG_XBP1: Life Technologies and Expression Analysis (LTEA) Assay for X-box binding protein 1 (XBP1) using HepaRG (AID 2283540). The note with it: mRNA level, 48 h; actives raise or lower the signal. In short, it runs like this: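 Transcript levels of XBP1, measured by qRT-PCR and normalised to three housekeeping genes, were fitted bidirectionally relative to 0.5% DMSO controls. Human HepaRG cells received eight-point half-log dilutions from 100 uM for 48 h.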

Assay [16] is described as follows: LTEA_HepaRG_LDH_cytotoxicity: Cytotoxicity Assessment in the Life Technologies and Expression Analysis (LTEA) Assay (AID 2283563; active = hit-call score of the fitted dose curve at least 0.9, where 1 is the maximum;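 also: LDH activity released into spent culture medium as a marker of cell death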). In short, it runs like this:
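Cells were thawed and plated for 48 h. Medium was then replaced with serum-free induction medium. Chemicals (8 half-log points, maximum 100 uM, 0.5% DMSO) were added in duplicate for 48 h, after which spent medium was assayed for LDH.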

Assay [17] is described as follows: ATG_XTT_Cytotoxicity: Cytotoxicity Assessment in the Attagene TRANS-FACTORIAL HepG2 Assay (AID 2283584; active = hit-call score of the fitted dose curve at least 0.9, where 1 is the maximum). In short, it runs like this:
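Cells: human HepG2, transiently transfected with MRTU reporter constructs. Exposure 24 h. Readout: XTT, cell number. Baseline/neg ctrl DMSO; loss-of-signal scored.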

Assay [18] in a line: TOX21_p53_BLA_p2_viability: Viability Assessment in the Tox21 HCT-116 p53 Agonism Beta-lactamase Assay, Phase 2 (AID 2283591; active = hit-call score of the fitted dose curve at least 0.9, where 1 is the maximum;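 also: compound exposure lasted 16 h at 37 °C; actives lower the ATP signal meaning cytotoxicity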). In short, it runs like this:
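HCT116 p53-bla cells, 4000/well, dosed after 5 h plating (217-fold dilution of DMSO stocks) and incubated 16 h at 37C. Viability taken as cellular ATP by CellTiter-Glo luminescence after 30 min RT; signal loss marks cytotoxicity.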

Assay [19] has as its target Cellular tumor antigen p53 (Homo sapiens) (UniProt P04637). The assay can be described thus: TOX21_p53_BLA_p2_ratio: Tox21 HCT-116 p53 Agonism Beta-lactamase Assay, Ratio, Phase 2 (AID 2283592; active = hit-call score of the fitted dose curve at least 0.9, where 1 is the maximum). In short, it runs like this:
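Plated HCT116 p53-bla cells (4000/well) received compound after 5 h, then 16 h at 37C/5% CO2. CCF4-AM added, 2 h RT. Ratio of 460 to 530 nm emission taken as the p53 reporter signal.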

Sequence of Cellular tumor antigen p53 (Homo sapiens) (P04637 whole entry, looked up): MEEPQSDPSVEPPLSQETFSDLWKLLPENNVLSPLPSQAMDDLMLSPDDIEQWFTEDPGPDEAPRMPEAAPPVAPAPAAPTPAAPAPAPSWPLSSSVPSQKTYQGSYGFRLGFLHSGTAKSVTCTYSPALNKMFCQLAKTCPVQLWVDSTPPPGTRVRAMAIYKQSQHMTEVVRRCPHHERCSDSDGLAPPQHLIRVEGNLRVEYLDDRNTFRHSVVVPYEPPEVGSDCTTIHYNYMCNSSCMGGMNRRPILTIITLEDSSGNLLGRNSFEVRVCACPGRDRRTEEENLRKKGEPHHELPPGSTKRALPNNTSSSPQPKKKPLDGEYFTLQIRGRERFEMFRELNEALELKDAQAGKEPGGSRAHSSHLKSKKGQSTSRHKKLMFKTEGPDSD
Sequence of Nuclear factor erythroid 2-related factor 2 (Homo sapiens) (Q16236 whole entry, looked up): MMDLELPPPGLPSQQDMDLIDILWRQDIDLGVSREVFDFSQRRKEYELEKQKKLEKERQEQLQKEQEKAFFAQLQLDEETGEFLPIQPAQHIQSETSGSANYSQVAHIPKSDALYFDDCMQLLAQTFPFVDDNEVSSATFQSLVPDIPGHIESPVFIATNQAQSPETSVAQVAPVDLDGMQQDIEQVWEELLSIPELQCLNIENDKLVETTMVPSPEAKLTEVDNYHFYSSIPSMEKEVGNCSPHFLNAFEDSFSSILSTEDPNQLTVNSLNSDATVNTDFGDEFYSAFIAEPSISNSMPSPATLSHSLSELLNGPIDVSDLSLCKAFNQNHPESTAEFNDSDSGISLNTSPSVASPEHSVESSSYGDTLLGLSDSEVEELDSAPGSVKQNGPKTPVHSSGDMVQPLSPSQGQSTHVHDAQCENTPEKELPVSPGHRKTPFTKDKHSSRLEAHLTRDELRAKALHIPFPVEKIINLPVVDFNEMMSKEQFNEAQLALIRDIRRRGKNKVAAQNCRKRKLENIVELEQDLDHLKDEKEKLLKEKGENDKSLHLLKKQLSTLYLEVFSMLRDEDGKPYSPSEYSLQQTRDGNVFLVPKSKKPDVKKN
Sequence of Signal transducer and activator of transcription 3 (Homo sapiens) (P40763 whole entry, looked up): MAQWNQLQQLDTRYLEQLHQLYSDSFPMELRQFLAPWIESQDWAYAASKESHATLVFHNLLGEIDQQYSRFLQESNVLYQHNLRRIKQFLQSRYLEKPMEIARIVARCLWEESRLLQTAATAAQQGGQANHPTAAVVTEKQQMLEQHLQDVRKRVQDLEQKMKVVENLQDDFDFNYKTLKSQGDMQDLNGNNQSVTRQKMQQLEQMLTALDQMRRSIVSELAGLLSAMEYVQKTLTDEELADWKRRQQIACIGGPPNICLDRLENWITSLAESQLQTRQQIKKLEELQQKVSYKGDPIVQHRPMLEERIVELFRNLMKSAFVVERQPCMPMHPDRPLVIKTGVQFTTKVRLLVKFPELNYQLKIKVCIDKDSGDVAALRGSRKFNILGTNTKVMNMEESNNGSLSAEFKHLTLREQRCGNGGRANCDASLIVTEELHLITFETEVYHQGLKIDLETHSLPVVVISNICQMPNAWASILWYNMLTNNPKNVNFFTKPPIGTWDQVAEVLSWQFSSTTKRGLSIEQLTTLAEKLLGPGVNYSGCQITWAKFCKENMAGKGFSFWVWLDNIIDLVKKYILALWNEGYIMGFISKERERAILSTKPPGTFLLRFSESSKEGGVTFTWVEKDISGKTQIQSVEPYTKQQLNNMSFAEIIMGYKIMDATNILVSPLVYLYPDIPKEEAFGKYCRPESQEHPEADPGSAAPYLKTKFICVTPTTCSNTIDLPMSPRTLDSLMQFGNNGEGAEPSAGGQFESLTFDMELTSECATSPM

Take `O=C(O)Cc1cc(I)c(Oc2cc(I)c(O)c(I)c2)c(I)c1`: the AC50 (commonly the midpoint of the concentration-response curve, whichever way the signal moves) was 49.6 µM (active) in assay [1]; 33.5 µM (active) in [2]; 54.9 µM (active) in [3]; 62.9 µM (active) in assay [4]; 56.2 µM (active) in assay [6]; 52.4 µM (active) in assay [7]. For the same compound, the concentration at half-maximal activity (AC50) is 56.4 µM (active) in [9]; 55.3 µM (active) in assay [10]; 56 µM (active) in assay [11]; 59.1 µM (active) in assay [12]; 61.5 µM (active) in assay [13]; 62.2 µM (active) in assay [14]. Further, the AC50 in [16] was 61.9 µM (active); in assay [18] it was 24.1 µM (active). Further, the outcome is “inactive” in [5]; “inactive” in assay [8]; “inactive” with TIMP1, TIMP1 (gene 7076); “inactive” in assay [15]; “inactive” in assay [17]; “inactive” in assay [19].
Turning to `Cc1cc(CCN2CCN(c3nsc4ccccc34)CC2)cc2c1NC(=O)CC2(C)C`, the AC50 in [1] is 4.39 µM (active); in assay [3] it was 50 µM (active); in assay [6], 77.5 µM (active); in assay [7] it was 85.8 µM (active); in assay [9] it was 35.4 µM (active); in [11], 82 µM (active). Further, the AC50 in assay [12] is 80.4 µM (active); in [13], 91.6 µM (active); in assay [14], 79.5 µM (active); in assay [16], 76.8 µM (active); in assay [18], 60.5 µM (active); in assay [19] it was 71.6 µM (active). The outcome in assay [2] is “inactive”; in assay [4], “inactive”; in assay [5], “inactive”; in [8], “inactive”; with TIMP1, TIMP1 (gene 7076), “inactive”; in assay [10] it was “inactive”. For the same compound, the compound was classed as inactive in assay [15].

The record behind these values is PubChem BioAssay (EPA / NIEHS).
